Compound activity as filed in PubChem.
This is a sample that favours compounds with a hit; in the whole collection about 3.5% have one here.
TEAD-YAP inh: TEAD-YAP interaction inhibition; inhibition, % at 9.12 µM; HEK-TIYL cells, TEAD-Gal4/YAP UAS-luciferase luminescence; 1.4% of 640,000 active; in the data active = inhibition above about 32%;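 also: 0% = median of test compound wells and 100% = reference inhibitor wells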
FBW7 activator: activators of human E3 ligase FBW7. Q969H0. AlphaScreen FBW7–phospho-cyclin E peptide binding, activator screen. 0.13% of 650,000 active. normalized activity (activation), % at 26.1 µM; in the data active = normalized activity above about 1.9%;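 also: purified mutant Fbw7 with reduced substrate affinity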
Target sequence (Q969H0 whole entry, looked up): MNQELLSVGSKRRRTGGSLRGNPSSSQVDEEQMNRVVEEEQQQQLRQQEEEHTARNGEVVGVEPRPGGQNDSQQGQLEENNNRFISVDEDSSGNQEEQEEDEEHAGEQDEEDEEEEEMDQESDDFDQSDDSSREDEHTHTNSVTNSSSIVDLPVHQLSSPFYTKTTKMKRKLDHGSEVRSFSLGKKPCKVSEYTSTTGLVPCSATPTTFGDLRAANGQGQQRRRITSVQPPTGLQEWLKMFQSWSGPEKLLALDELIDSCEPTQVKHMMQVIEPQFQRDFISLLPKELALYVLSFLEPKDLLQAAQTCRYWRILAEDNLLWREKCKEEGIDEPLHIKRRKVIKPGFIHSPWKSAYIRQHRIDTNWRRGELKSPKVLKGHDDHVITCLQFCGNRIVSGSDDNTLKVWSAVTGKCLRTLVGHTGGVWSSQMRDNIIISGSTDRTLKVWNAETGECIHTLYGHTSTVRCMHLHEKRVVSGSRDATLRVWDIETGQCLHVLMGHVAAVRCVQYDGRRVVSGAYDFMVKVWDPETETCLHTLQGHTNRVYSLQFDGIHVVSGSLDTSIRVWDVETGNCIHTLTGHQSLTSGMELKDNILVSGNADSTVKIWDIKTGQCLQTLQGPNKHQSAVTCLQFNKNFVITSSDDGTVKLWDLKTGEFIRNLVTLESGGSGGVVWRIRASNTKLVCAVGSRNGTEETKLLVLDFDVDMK
MITF primary: human MITF inhibition, primary screen; AID 1259374; O75030; 0.91% of 650,000 active; inhibition, % at 2.6 µM; AlphaScreen MITF homodimerization, bead proximity signal; in the data active = inhibition above about 50%;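 also: 0% = vehicle wells with protein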
GPR151 ag: activates the human receptor GPR151. Q8TDV0. PathHunter beta-arrestin GPR151 cells, luminescence. activation, % at 11.2 µM. 1% of 650,000 active; in the data active = activation above about 4.9%;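 also: 0% = median of compound wells and 100% = cells with positive control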
GPR151 conf act: human GPR151 activation, confirmation screen | shares compounds with GPR151 ag | GPR151 PathHunter beta-arrestin cells, luminescence, 90 min; % of EA-reagent control over plate median | activation, % at 11.2 µM | 6,700 tested, under 10 active;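 active = mean percent activation across replicates above the confirmation screen cutoff of 4.91%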
GPR119 ag: activates human GPR119 in a GPR151 counter-screen | shares compounds with GPR151 ag | activation, % at 11.2 µM | GPR119 PathHunter beta-arrestin cells, luminescence, 90 min; 0 = compound-well median, 100 = enzyme-acceptor control | 0.3% of 6,700 active;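 active = mean percent activation in the counterscreen above 29.09%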;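 also: counterscreen on off-target GPR119 to flag nonselective hits from the GPR151 activator screen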
An asterisk follows results filed as active; nt = not tested or not shown; ! = not confirmed by another sample.

SMILES	TEAD-YAP inh	FBW7 activator	MITF primary	GPR151 ag	GPR151 conf act	GPR119 ag
O=C(NCc1n[nH]c(=S)n1-c1ccccc1Cl)c1ccccc1F	4	0	2	6.7*	2	3
CC(C)(CNC(=O)c1ccncc1)CNC(=O)c1ccncc1	0	0	28	-1	nt	nt
CCn1c(SCC(=O)NCc2cccs2)nnc1-c1cccs1	21	0	5	6.9*	0	0
COc1cc(/C=C/C(=O)c2ccc(F)cc2)cc(OC)c1OC	26	0	2	4	nt	nt
Cc1nc2ncnn2c(Nc2cccc(F)c2)c1C	4	0	-7	0	nt	nt
FC(F)(F)c1nnc2c3ccccc3c(NC3CC3)nn12	1	0	6	7.3*	0	8
O=C(c1ccc(F)cc1)N(Cc1cccnc1)Cc1cc2ccccc2[nH]c1=O	-3	0	1	7.0*	1	12
COc1ccc(CN2CCC(CO)(Cc3ccccc3)CC2)cc1Cn1cccn1	6	0	6	9.4*	-1	-6
NC(=O)C1(N2CCCCC2)CCN(CC(=O)Nc2ccc(F)c(Cl)c2)CC1	-6	0	5	-1	nt	nt
CCCN1C(=O)C(=O)c2cc(C)ccc21	-3	0	2	0	nt	nt
CCOc1ccccc1Nc1cc(C)nc2c(C)cc(C)cc12	6	0	-7	-1	nt	nt
CC(C)(C)C(=O)NC1CCN(S(=O)(=O)c2ccc(Cl)c(F)c2)CC1	8	0	-6	0	nt	nt
CCc1cc(C(=O)Cc2ccc(OC)cc2)c(O)cc1O	1	0	-6	1	nt	nt
CCC(C)N(C)C(=O)c1cc2ccccc2c(-c2ccccc2Cl)n1 (stereo not drawn)	-2	0	1	5.4*!	0	2
c1ccc2c(-c3nc(NC4CC4)c4ncn(C5CCCCC5)c4n3)csc2c1	-13	0	-3	7.5*	-1	-16
O=C(CN(c1ccc([N+](=O)[O-])cc1)S(=O)(=O)c1ccccc1)NC1CC2CCC1C2 (stereo not drawn)	-2	0	-9	-1	nt	nt
CCC(C)C1N=C2c3ccccc3N=C(SCc3cccc(F)c3)N2C1=O (stereo not drawn)	-19	0	11	5.2*	1	8
CC(C)c1nc2cccnc2n1C1CCN(C(=O)c2n[nH]c3c2CCC3)CC1	-13	0	17	10*	1	10
Oc1ccc(Br)cc1-c1nnc2ccc3ccccc3n12	6	0	15	10*	0	14
CC1(C)C2CC[C@]3(C)C(C(=O)C=C4[C@@H]5C[C@@](C)(C(=O)O)CC[C@]5(C)CC[C@]43C)[C@@]2(C)CC[C@@H]1OC(=O)CCC(=O)O (stereo partly drawn)	0	0	10	5.2*!	1	5
O=C(c1ccco1)N(Cc1ccccc1F)C1CCS(=O)(=O)C1 (stereo not drawn)	-3	0	-12	5.3*	-1	-1
O=C(Nc1ccc(N2CCOCC2)cc1)C1CCN(c2ccc(Cl)nn2)CC1	9	0	9	6.0*	0	5
Cc1ccccc1OCC(=O)NNC(=O)c1ccccc1Br	3	0	-9	2	nt	nt
COc1ccc(S(=O)(=O)NCC(c2ccco2)N(C)C)cc1F (stereo not drawn)	-5	0	11	6.5*	-1	-8
NC(=O)COc1ccc(NC(=O)c2cncc(Br)c2)cc1	-13	0	-1	6.1*	-1	-15
SMILES	TEAD-YAP inh	FBW7 activator	MITF primary	GPR151 ag	GPR151 conf act	GPR119 ag
Cc1ccc(NC(=S)N(Cc2ccccc2)Cc2cccs2)cc1	-10	0	13	2	nt	nt
CCN1CCN(c2cc(C)c3cc(NC(=O)C(C)Oc4ccc(Cl)cc4Cl)ccc3n2)CC1 (stereo not drawn)	5	0	-14	0	nt	nt
CCCC(=O)NC(c1ccc(O)c(OCC)c1)c1cc([N+](=O)[O-])c2cccnc2c1O (stereo not drawn)	15	0	41	0	nt	nt
Cc1ccc(NC(=O)c2cnn(-c3ccccc3)c2NC(=O)c2ccc(Cl)cc2)cc1	-14	0	2	5.6*	0	9
O=C(Nc1ccc2c(c1)OCO2)Nc1c2ccccc2nc(=O)n1CCc1ccccc1	-45	0	13	-1	nt	nt
O=[N+]([O-])c1ccc(S(=O)(=O)NCC(c2ccco2)S(=O)(=O)c2ccccc2)cc1 (stereo not drawn)	-6	0	11	0	nt	nt
Cc1ccsc1/C=C(\C#N)C(=O)Nc1ccccc1I	-34	0	-6	1	nt	nt
C#CCN1CCc2cc(OC)c(OC)cc2C1C (stereo not drawn)	-10	0	-10	6.4*	2	4
Cc1ccc2c(c1)N(CC(=O)Nc1ccc(Cl)cc1)C(=O)C(C)O2 (stereo not drawn)	8	0	-8	22*	1	6
O=C(CCC(=O)c1ccc(Oc2ccccc2)cc1)Nc1cccnc1	4	0	-25	6.8*	-1	5
O=C(c1ccc(Br)o1)N1CCN(c2cccc(C(F)(F)F)c2)CC1	0	0	15	-1	nt	nt
O=C(CSCC(=O)N1CCCCC1)Nc1nc(-c2cccs2)cs1	-5	0	10	-1	nt	nt
CCN1CCN(CCOc2ccc(C(=O)c3ccccc3)cc2)CC1	-3	0	41	-1	nt	nt
CC(=O)Nc1ccc(Nc2nc(-c3ccccc3)nc3c2ncn3-c2ccccc2)cc1	8	0	-8	0	nt	nt
CCOc1cccc(C(=O)NC(=S)Nc2ccc(Cl)cn2)c1	-24	0	-8	0	nt	nt
CSc1nc(C)c2c(n1)OC(CBr)C2 (stereo not drawn)	1	0	0	5.0*	-1	-5
COC(=O)CCC(=O)NC(=S)Nc1sc2c(c1C(=O)OC)CCCC2	6	0	7	0	nt	nt
C=CCOc1ccccc1CN1CCc2nncn2CC1	-3	0	5	7.4*	0	4
COCCCNc1ncnc2ccc(Br)cc12	29	0	2	1	nt	nt
CCOc1ccc(/C=N/Nc2snc(SC)c2C#N)cc1	-9	0	8	1	nt	nt
CCCC1NC(=S)N(c2ccccc2)C1=O (stereo not drawn)	1	0	14	0	nt	nt
CCn1c(SCC(=O)NC(=O)Nc2ccc3c(c2)OCCO3)nnc1-c1cccs1	-4	0	-1	0	nt	nt
COc1ccc(OC)c(C2NC(C(=O)O)C3C(=O)N(c4ccccc4)C(=O)C23)c1 (stereo not drawn)	-9	0	-7	5.2*	0	7
CN(CC1OCCO1)c1ccc(N2C(=O)CCC2=O)cc1[N+](=O)[O-]	10	0	8	0	nt	nt
O=C1C(=O)N(C(=O)Nc2ccccc2Cl)c2ccccc21	5	0	5	1	nt	nt
CN(Cc1ccc(OCC(O)CN2CCc3ccccc3C2)cc1)Cc1nccs1 (stereo not drawn)	-3	0	-18	5.6*	-1	-15
